# High-throughput results deposited in PubChem BioAssay by National Center for Advancing Translational Sciences (NCATS).
# Rows were chosen to be rich in hits. Some 1.6% of all compounds tested hit in one or more screens of this group.
# Imprint erasure: qHTS Assay for Compounds that Induce Erasure of Genomic Imprints; Potency, µM (top dose mostly 60.7 µM), for the others: at the top dose activity change, positive = activation, actives largely listed as activators; mouse ES Peg3-LacZ reporter, beta-gal luminescence, 40 h; AID 1948, 2009; 0.02% of 110,000 active
#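 Each well holds 300 Peg3LacZ-Neo (maternal) female ES cells incubated 40 h at 37C, 5% CO2. LacZ is measured by BetaGlo luminescence, with AC50 and maximum efficacy derived from dose-response curves.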
# IkB signaling: IkB Signaling | 0.04% of 110,000 active | ABC-DLBCL IkBa-CBG/CBR dual luciferase ratio, 4 h; response scale: scaled: untreated 0%, proteasome inhibitor 100% | Potency, µM (series often up to 57.1 µM), for inactives: at the top dose IkBa stabilization activation; active = well fitted curve in the direction sought with a large enough effect in the signal ratio, not every such curve was filed as active; inconclusive = small, poorly fitted or top-dose-only effect, or a change in a side signal; the % refers to the signal ratio;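 also: the direction sought is a rising ratio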
#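 Luminescence ratio of IκBα-fused green versus native red beetle luciferase in OCI-Ly3 cells, 4 h post-doxycycline with compound; red signal alone, scaled from basal (0%) to zero light (-100%), flagged nonspecific or cytotoxic effects.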
# p53ts 39C tox: qHTS Screen for Compounds that Selectively Target Cancer Cells with p53 Mutations: Cytotoxicity of p53ts Cells at the Nonpermissive Temperature. 1.5% of 130,000 active. H1299-p53A138V viability at 39C, ATP luminescence, 24 h. Potency, µM (series often up to 46.1 µM), for the others: top-dose activity change, negative = cell killing, usual class: cytotoxic; also: % is scaled to controls: 0 for no effect and ±100 for the full control effect; nearly all actives have a fitted effect of over 55% in size
# p53ts 32C tox: qHTS Screen for Compounds that Selectively Target Cancer Cells with p53 Mutations: Cytotoxicity of p53ts Cells at the Permissive Temperature; H1299-p53A138V at 32C, ATP luminescence viability, 24 h; Potency, µM (series often up to 46.1 µM), for the others: at the highest dose activity change, negative = cytotoxicity, usual class: cytotoxic; 0.93% of 130,000 active;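 also: 0% = DMSO and -100% = full killing by reference compound; nearly all actives have a fitted effect of over 55% in size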
#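 H1299-p53 A138V cells (temperature-sensitive p53) exposed 24 h to up to 46 uM compound at 32C, where p53 is wild-type in conformation. Viability read as ATP luminescence and normalised to DMSO and 100 uM tamoxifen. AC50 fitted with the Hill equation.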
# * hit, by the source's call; u = inconclusive; x = no result given; ! = a repeat was not active; [ ] = dose if it differs, or a comment. Unless noted, calls follow the shape of the dose curve; as a rule, active = well fitted curve in the direction sought with a large enough effect; inconclusive = small, poorly fitted or top-dose-only effect, or another doubt; inactive = no such curve, though single readings can be large; an effect the other way counts as inactive or inconclusive. Potency is read from the fitted curve at half-maximal effect.
SMILES,Imprint erasure,IkB signaling,p53ts 39C tox,p53ts 32C tox
Cc1c2cnn(CC(=O)NCc3ccc(F)cc3)c(=O)c2c(C)n1Cc1cccc(Cl)c1,-7%[10.9 µM],0%,u,1%
Fc1ccc(-c2nc3n(n2)Cc2ccccc2-3)cc1,-94%,12%,u,16µM*
CSc1cccc(NC(=O)c2ccc3c(c2)CCCN3S(C)(=O)=O)c1,-4%[10.9 µM],u,u,13µM*
COc1ccccc1CNc1nc(-c2ccccc2CN(C)C)nc2ccccc12,-19%,-3%[11.4 µM],16µM*,-8%
CN(C)CC(C)(C)CNC(=O)c1ccc(Cc2nc3ccccc3[nH]2)cc1,x,x,3%,-2%
CN1[C@@H]2CC[C@H]1CC(OC(=O)[C@@H](CO)c1ccccc1)C2 (some centres not stated),-7%[16.8 µM],1%[11.4 µM],x,x
COC1=CC(=O)C=C(OC)C1=O,-39%,x,16µM*,u
CCOc1ccc(NCc2cccn2-c2nnc(N3CCC(C(=O)NCCc4ccc(OC)c(OC)c4)CC3)s2)cc1,-14%[10.9 µM],u,-15%,-2%
C=CS(=O)(=O)c1ccc(Oc2ccc(S(=O)(=O)C=C)cc2)cc1,-23%,u,10µM*,-84%
C[N+](C)(C)[C@@H](C1=CCCC1=O)c1ccccc1,x,5%[11.4 µM],-2%[9.22 µM],2%[9.22 µM]
O=C(/C=C/c1ccc(O)c(O)c1)OC1C[C@](O)(C(=O)O)C[C@@H](O)[C@H]1O (some centres not stated),-3%,0%,8%,4%[1.84 µM]
CC(=O)O[C@@H]1C[C@]2(C)[C@H](C[C@@H](O)[C@H]3[C@@]4(C)CC[C@@H](O)[C@@H](C)[C@@H]4CC[C@@]32C)/C1=C(\CCC=C(C)C)C(=O)O,x,-1%,4%,7%
O=C(NCc1ccco1)c1ccc(Cn2c(SCc3ccccc3F)nc3cccnc32)cc1,x,x,x,-26%
COc1ccc(-c2cnc(SCC(=O)Nc3ccc4c(c3)OCO4)n2Cc2ccco2)cc1,-22%,u,36%,1%
CC(C)COc1ccc(C(=O)Nc2nnc(S(=O)(=O)N(C)Cc3ccco3)s2)cc1,-74%[10.9 µM],u,10µM*,u
CCOc1ccc(NC(=O)c2ccccc2CO)cc1,-63%,u,u,u
Nc1ccc2nc(-c3ccc(O)cc3)sc2c1,-79%[10.9 µM],u,0.63µM*,0.63µM*
CN(C)Cc1ccccc1-c1nc(NCc2ccccc2)c2ccccc2n1,-22%,-5%[11.4 µM],-25%,-24%
CCC1CCCCN1CCCNC(=O)c1ccc2c(c1)N(Cc1ccccc1F)C(=O)c1ccccc1S2(=O)=O (configuration not stated),-22%[10.9 µM],0%,u,3%
Cc1cc(-n2c(SCc3ccccc3F)nc3[nH]ncc3c2=O)ccc1Cl,-11%[10.9 µM],u,16µM*,12%
CNC(=O)c1ccc(NC(=O)c2nsc3ccccc23)cc1,-70%[10.9 µM],u,7.9µM*,7.9µM*
C=C1C(=O)O[C@@H]2[C@H]3O[C@]3(C)CCC=C(C)CC[C@@H]12,-31%,u,13µM*,13µM*
CCOC(=O)Cc1c(C)nc2c(-c3cccc(Br)c3)c[nH]n2c1=O,-30%,u,13µM*,u
Cc1cc(NC(=O)c2ccc3c(c2)OCO3)no1,-78%,1%,13µM*,10µM*
CCCCN(CC)CCNC(=O)c1cc2c(-c3ccc(Cl)cc3)nn(C)c2s1,-5%[10.9 µM],u,16µM*,1%
SMILES,Imprint erasure,IkB signaling,p53ts 39C tox,p53ts 32C tox
CC(C)CN(CC(C)C)c1nc(-c2ccc(Cl)cc2)nc2ccccc12,6%[10.9 µM],u,-7%,5%
Cc1noc(-c2ccc(-c3noc(-c4ccccc4)n3)cc2)n1,-74%[10.9 µM],-1%,-14%,-3%
Cc1occc1-c1nc(-c2ccccn2)no1,-92%,6%,13µM*,10µM*
COCCOC(=O)c1[nH]c2c(c1C)C(=O)C(C(=O)OC)C(C)C2 (configuration not stated),-34%,-1%,10µM*,16µM*
O=C(O)/C=C\c1c2ccc(=O)c(O)c-2oc2c(O)c(O)ccc12,6%[10.9 µM],2%[11.4 µM],10%[9.22 µM],7%[9.22 µM]
O=C(Nc1cccc(C(F)(F)F)c1)c1cnn(-c2cccc(F)c2)c1C1CCNCC1,-5%[10.9 µM],0%,-15%,3%
CCO[P@]1(=O)OC[C@@H]2O[C@H](n3cnc4c(N)ncnc43)[C@H](O)[C@@H]2O1,-13%[10.9 µM],1%[11.4 µM],2%[9.22 µM],2%[9.22 µM]
CCOc1cccc(NC(=O)C2CC(=O)N(C)C(=Nc3cccc(OC)c3)S2)c1 (configuration not stated),-17%[10.9 µM],20%,13µM*,u
CCOC(=O)c1c(-c2ccccc2)oc2ccc(NS(=O)(=O)c3ccc(OC)cc3)cc12,-21%[10.9 µM],u,-16%,20%
CC(C)(C)C(=O)[C@H]([C@@H](c1ccccc1)N1CCOCC1)N1CCOCC1,x,0%[11.4 µM],-3%[9.22 µM],-5%[9.22 µM]
CCOC(=O)CNc1ncnc2nc[nH]c12,-78%,u,u,7.9µM*
CN1C(=O)CSc2ccc(NC(=O)N3CCN(c4ccccn4)CC3)cc21,-21%,u,-8%,-14%
Cc1ccc(C(=O)Nc2onc3c2CCCC3)cc1,-15%[10.9 µM],-1%,6.3µM*,4µM*
COc1ccc(C(=O)NCC(c2ccc(N(C)C)cc2)N2CCc3ccccc32)cc1 (configuration not stated),-15%[10.9 µM],3%,10µM*,-13%
CC(C)CO/N=C1/C[C@@H](O)[C@@H](O)[C@@H]2[C@@H]3C(=O)N([C@@H](C)c4ccccc4)C(=O)[C@H]3CC[C@H]12,x,x,2%[9.22 µM],-1%[9.22 µM]
COC(=O)[C@@H](NC(=O)c1cc(-c2ccccc2)nc2ccccc12)c1ccccc1,x,-4%,x,x
Fc1ccc(Nc2nc(SCc3ccccc3F)nc3ccccc23)cc1,-11%[10.9 µM],-3%,u,u
OCc1cc([C@@H](O)CNCCCCCCOCCCCc2ccccc2)ccc1O,-16%,u,13µM*,-2%
O=C(O)c1ccc(NC(=O)c2cc3ccccc3o2)cc1,-41%[10.9 µM],u,10µM*,7.9µM*
CC(C)C1=CC2=CC[C@H]3[C@@](C)(CCC[C@]3(C)C(=O)O)[C@@H]2CC1,x,1%[11.4 µM],x,x
COc1ccccc1C(=O)Nc1ccccn1,-79%,12%,10µM*,10µM*
[O-][N+]1=c2ccc(Nc3ccccc3)cc2=NC12CCCCC2,10%,u,20µM*,5µM*
O=c1c(-c2ccccc2)coc2cc(O)cc(O)c12,0%,x,u,u
O=C(Nc1ccon1)c1csc2c1CCCC2,0%,-2%,-4%,-13%
O=C(Nc1cccc2ncccc12)c1cc2ccccc2o1,-14%,u,0%,-5%
CCOC(=O)C1CCCN(S(=O)(=O)c2cc(-c3onc(C)c3C)ccc2OC)C1 (configuration not stated),7%[10.9 µM],u,-18%,0%
COC(=O)c1ccc(C2C=C(c3ccc(Cl)cc3)Nc3nc4ccccc4n32)cc1 (configuration not stated),-20%[10.9 µM],u,11µM*,8.9µM*
N=C1[C@@H](O)[C@]2(I)c3ccccc3N3C(=N)[C@H](O)[C@@H]4c5ccccc5N1[C@@H]4[C@@H]32,-9%[10.9 µM],u,3%[9.22 µM],6%[9.22 µM]
c1ccc(-c2noc(-c3ccc4c(c3)OCO4)n2)nc1,-92%,u,1µM*,0.63µM*
CCCN(CCC)CCNC(=O)c1cc2c(-c3ccc(Cl)cc3)nn(C)c2s1,-14%[10.9 µM],u,13µM*,-24%
